This is part of a sample that, as a whole, favours compounds with a hit. Of some 83,000 tested, about 20% had one in any assay.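 The test compound was applied at a single concentration to cells in 96-well plates for 48 hours, and percent growth was recorded.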 A number with no mark means an inactive call. Activity calls are given as the source filed them. Rule for the calls: active = growth percent below 10; inactive = the rest.

This assay has as its system HL-60(TB) leukemia. As to the kind of experiment: NCI-60 one-dose screen, 48 h (100 = growth as untreated, 0 = no growth, -100 = all killed). The following applies: 10 µM unless noted.
On to `CCOc1ccc2nc(NC(=O)Nc3ccccc3C)sc2c1`, for which the growth was 15.3%.

Regarding `O=C(Nc1ccc(-c2nc(-c3cccc(O)c3)c(-c3ccnc(Br)c3)[nH]2)cc1)c1ccccc1`, the growth was -53.1% (active). As for `CN1CCN(c2ccc(C(=O)/C=C/c3cc(F)cc(C(F)(F)F)c3)cc2)CC1`, the figure is 3.06% (active); as for `Cc1ccc(S(=O)(=O)N(CC[C@@H]2C[C@H]2c2cc3ccccc3o2)S(=O)(=O)c2ccc(C)cc2)cc1`, 64.6%; as for `CCCCSC1=C(Cl)CN(c2ccc(Cl)cc2)C1=O`, 85.4%. For `CC/C(=C/c1cc(OC)ccc1O)c1ccc2cc(OC)ccc2[o+]1` the value was 6.9% (active); for `CC(C)C(=O)Nc1ccc(-c2nc(-c3cccc(O)c3)c(-c3ccnc(Br)c3)[nH]2)cc1`, -40.4% (active); for `CC1CCN(CC(=O)Nn2c(COc3ccccc3)nc3ccccc3c2=O)CC1`, 80.3%. On to `C=C(C)[C@@H]1CC[C@]2(C(=O)O)CC[C@]3(C)[C@H](CC[C@@H]4[C@@]5(C)C/C(=C/c6ccccn6)C(=O)C(C)(C)[C@@H]5CC[C@]43C)[C@@H]12`, for which the growth was 15.3%. As for `CC(C)(C)c1ccc(-c2nnc(-c3nc4ccccc4nc3Cl)o2)cc1`, the figure is 13.6%. `O=C(CCCCCCN1CC(=O)N2[C@@H](c3ccccc3)c3[nH]c4ccccc4c3C[C@H]2C1=O)NO`: the growth was 28.5%. Consider `NS(=O)(=O)c1ccc(Nc2nc(N/N=C/c3c[nH]c4ccccc34)nc(Nc3ccccc3)n2)cc1`, for which the growth is 34.4%. For `O=C(NNc1nc2cc(F)cc(F)c2n2cccc12)c1cccnn1`, the growth was 3.63% (active).

The values are drawn from PubChem BioAssay (NCI).
